PubChem BioAssay AID651768 (National Center for Advancing Translational Sciences (NCATS), 2012)
Screen size: about 360,000 compounds; about 1,700 (0.47%) were called active. Where a call stands in place of a potency, no number is given. Another 2% or so got no clear call; they are omitted. The call rests on the fitted dose curve; in most records, active means well fitted inhibition curve with a large enough effect; inconclusive means small, poorly fitted or top-dose-only effect; inactive means no such curve, though single readings can be large or run the other way. Only a selection was taken, and actives are over-represented in it overall.
Further: nearly all actives have a fitted effect of over 55% in size.
Potency means the concentration at half of the fitted maximal effect.

What follows are compounds tested against Bifunctional 3'-5' exonuclease/ATP-dependent helicase WRN (Homo sapiens) (UniProt Q14191) (assay: qHTS for Inhibitors of WRN Helicase). Settings: WRN helicase unwinding, fluorescent forked duplex, kinetic; series mostly up to 114 µM.
Sequence of Bifunctional 3'-5' exonuclease/ATP-dependent helicase WRN (Homo sapiens) (Q14191 whole entry, looked up): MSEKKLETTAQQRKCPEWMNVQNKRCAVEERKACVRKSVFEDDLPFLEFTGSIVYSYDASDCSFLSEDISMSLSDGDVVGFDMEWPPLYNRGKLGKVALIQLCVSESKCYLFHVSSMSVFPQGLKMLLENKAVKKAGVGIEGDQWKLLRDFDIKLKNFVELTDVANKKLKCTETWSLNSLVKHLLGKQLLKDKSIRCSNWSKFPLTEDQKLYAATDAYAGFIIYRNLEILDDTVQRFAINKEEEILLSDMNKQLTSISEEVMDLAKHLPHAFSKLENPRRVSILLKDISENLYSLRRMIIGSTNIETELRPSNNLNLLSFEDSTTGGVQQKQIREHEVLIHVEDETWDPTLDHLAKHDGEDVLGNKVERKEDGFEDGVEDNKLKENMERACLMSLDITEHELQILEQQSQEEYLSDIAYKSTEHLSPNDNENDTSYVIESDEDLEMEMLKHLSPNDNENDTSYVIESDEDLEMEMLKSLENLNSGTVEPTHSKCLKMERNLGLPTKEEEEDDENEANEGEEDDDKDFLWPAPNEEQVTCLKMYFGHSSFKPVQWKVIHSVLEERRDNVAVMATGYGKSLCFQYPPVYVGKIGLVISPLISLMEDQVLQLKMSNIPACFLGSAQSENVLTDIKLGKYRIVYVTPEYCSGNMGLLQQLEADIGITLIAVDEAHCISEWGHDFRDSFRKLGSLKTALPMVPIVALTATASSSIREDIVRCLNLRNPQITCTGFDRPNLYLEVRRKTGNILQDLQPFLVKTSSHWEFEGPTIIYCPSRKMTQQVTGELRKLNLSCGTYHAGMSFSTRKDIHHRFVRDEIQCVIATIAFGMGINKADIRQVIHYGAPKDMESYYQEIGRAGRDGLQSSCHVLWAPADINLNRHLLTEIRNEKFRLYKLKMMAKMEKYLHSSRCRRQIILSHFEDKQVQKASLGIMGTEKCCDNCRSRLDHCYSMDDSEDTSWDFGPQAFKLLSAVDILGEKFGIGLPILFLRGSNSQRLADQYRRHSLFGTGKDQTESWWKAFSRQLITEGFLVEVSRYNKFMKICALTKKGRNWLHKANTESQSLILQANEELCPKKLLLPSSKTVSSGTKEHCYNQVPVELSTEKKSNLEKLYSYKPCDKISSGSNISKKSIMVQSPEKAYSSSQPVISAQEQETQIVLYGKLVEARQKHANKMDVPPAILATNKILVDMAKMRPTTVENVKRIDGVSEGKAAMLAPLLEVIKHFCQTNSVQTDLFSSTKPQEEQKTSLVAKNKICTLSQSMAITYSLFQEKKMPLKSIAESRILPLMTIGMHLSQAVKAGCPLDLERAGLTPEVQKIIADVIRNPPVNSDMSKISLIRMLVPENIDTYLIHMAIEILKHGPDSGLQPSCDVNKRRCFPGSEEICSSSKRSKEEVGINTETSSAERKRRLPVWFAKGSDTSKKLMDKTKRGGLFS
Outline: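 Fluorescence dequenching readout, ex 525 nm/em 598 nm, kinetic mode: forked duplex DNA (100 nM final) with adjacent fluorophore and quencher unwound by WRN (20 nM final) with 2 mM ATP. Compound preincubation 15 min, room temperature.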
For `CCCCCNC(=O)C1C(=O)Nc2ccccc2C(=O)N1C(C)(C)C` (stereo not given), the Potency was “inactive”. In the case of `COC(=O)[C@@]1(Cc2ccc(OC)cc2)[C@H]2c3cc(C(=O)N4CCCC4)n(Cc4ccc(OC(F)(F)F)cc4)c3C[C@H]2CN1C(=O)c1ccccc1`, the Potency is reported as “inactive”. In the case of `C#CCOCCOCCOCCNc1nc(N2CCN(C(=O)C(Cc3ccc(O)cc3)n3cc(C(N)CC(C)C)nn3)CC2)nc(N2CCN(C(=O)C(Cc3ccc(O)cc3)n3cc(C(N)C(C)CC)nn3)CC2)n1` (stereo not given), the Potency is reported as “inactive”. In the case of `O=C(O)C(c1ccccc1)N1C(=O)/C(=C\c2ccc(-c3cccc(Cl)c3)o2)SC1=S` (stereo not given), the Potency is reported as 44.7 µM (active). For `CCc1c(-c2ccc(F)cc2)ncn1Cc1cccc(-c2ccccc2)c1`, the Potency was “inactive”. With `Cc1cc(Cl)ccc1C(=O)C1CCCN(C(=O)c2nonc2C)C1` (stereo not given) the Potency was “inactive”. For `CC(C)C[C@H]1CN([C@@H](Cc2ccccc2)CN2CCC[C@@H]2CN2C(=O)C(=O)NC[C@@H]2Cc2ccc(O)cc2)C(=O)C(=O)N1CCc1ccccc1`, the Potency was “inactive”. In the case of `CN1CCN(c2ccc(NC(=O)c3cc(Cl)c4c(c3)OCCO4)cc2)CC1`, the Potency is reported as “inactive”. In the case of `Cc1ccc(CCC(=O)Nc2ncc(Cc3cc(Cl)ccc3Cl)s2)o1`, the Potency is reported as “inactive”. `Cc1cccc(C)c1Nc1nnc(SCC(=O)NCCCN2CCCC2=O)s1` was tested, and the Potency was “inactive”. `CC(C)c1ccc(NC(=O)CCN2C(=O)c3ccc([N+](=O)[O-])cc3C2=O)cc1` was tested, and the Potency was “inactive”. For `O=C1Nc2ccccc2-n2nnnc2C1N1CCN(c2cccc(C(F)(F)F)n2)CC1` (stereo not given), the Potency was “inactive”. `CN(C)c1nc(NN)nc(Nc2ccc(F)cc2)n1` was tested, and the Potency was “inactive”. With `CCCCOc1ccc(Cl)cc1CSc1nncn1N` the Potency was “inactive”. For `CC1CCCN(CCCNC(=O)CN2C(=O)COc3ccc(S(=O)(=O)N4CCOCC4)cc32)C1` (stereo not given), the Potency was “inactive”. With `Cc1cc(C)c(S(=O)(=O)c2ccccc2)c(OC(=O)c2c(F)cccc2Cl)n1` the Potency was “inactive”. In the case of `O=C(C1CCN(CC2CCCCC2)CC1)N1CCCC1`, the Potency is reported as “inactive”. In the case of `O=C(CSC(=S)N1CCOCC1)c1cc(Br)cc(Br)c1O`, the Potency is reported as 56.2 µM (active). For `COc1ccc(C(O)c2nc(-c3ccc(OC)nc3)cs2)cc1` (stereo not given), the Potency was “inactive”. `CC12CCC(C(=O)N(CCC#N)CCC#N)(CC1=O)C2(C)C` (stereo not given) was tested, and the Potency was “inactive”. `CCOC(=O)N1CCC(N2Cc3cccc(C(=O)Nc4ccc(S(=O)(=O)N(CC)CC)cc4)c3C2=O)CC1` was tested, and the Potency was “inactive”. With `COc1cc2cc(CN(CCN3CCCC3)C(=O)Nc3ccccc3Cl)c(=O)[nH]c2cc1OC` the Potency was “inactive”. In the case of `O=S(=O)(Nc1ccc(OC(F)(F)F)cc1)c1cccc2nonc12`, the Potency is reported as “inactive”. `O=C(/C=C/Sc1ncn[nH]1)c1ccc(Cl)cc1` was tested, and the Potency was 35.5 µM (active). With `O=C1CC2(CCCCC2)Oc2ccc(OCC(=O)N3CCOCC3)cc21` the Potency was “inactive”. With `C#CCOCCOCCOCCNc1nc(N2CCN(C(=O)CCCCCCCCCCNC(=O)Cn3cc(CCCCCN)nn3)CC2)nc(N2CCN(C(=O)CCCCCCCCCCNC(=O)[C@H](CO)n3cc(CCCSC)nn3)CC2)n1` the Potency was 31.6 µM (active). For `COC(=O)[C@@]12C[C@@H](CC(=O)NCCCCc3ccccc3)C(=O)N(Cc3ccccc3)C1=CCC(C)(C)C2`, the Potency was “inactive”. With `C#CCOCCOCCOCCNc1nc(N2CCN(C(=O)CCCCCCCCCCNC(=O)[C@H](CCCCN)n3cc(C)nn3)CC2)nc(N2CCN(C(=O)CCCCCCCCCCNC(=O)[C@H](CO)n3cc(CCCSC)nn3)CC2)n1` the Potency was 50.1 µM (active). For `O=C1c2cccc3cccc(c23)C(=O)N1CCCCCc1n[nH]c(=S)o1`, the Potency was 100 µM (active). `O=C(CSC1=Nc2ccccc2C2=NC(c3ccccc3)C(=O)N12)NCC1CCCO1` (stereo not given) was tested, and the Potency was “inactive”. For `CO/N=C/c1ccc(N2CCN(C(=O)c3cccc(Cl)c3)CC2)c([N+](=O)[O-])c1`, the Potency was “inactive”. In the case of `COc1ccc(CCNC2=C(Cl)C(=O)N(Cc3ccccc3)C2=O)cc1OC`, the Potency is reported as “inactive”. In the case of `COC(=O)CN1C(=O)N/C(=C/c2ccc(OC)c(C)c2OC)C1=O`, the Potency is reported as “inactive”. `O=C(Nc1ccc(OC(F)(F)F)cc1)c1ccc2c(c1)no[n+]2[O-]` was tested, and the Potency was “inactive”. In the case of `CCOCCC(=O)Nc1ccc2c(c1)c(=O)n(C)n2-c1ccc2ccccc2c1`, the Potency is reported as “inactive”. In the case of `CC(C)NC(=S)Nc1cccc2cnccc12`, the Potency is reported as “inactive”. For `O=S(=O)(Nc1ccc(O)c2ccccc12)c1ccc(OC(F)(F)F)cc1`, the Potency was 56.2 µM (active). For `O=C1NC[C@H](CCCCN2CCN(CCc3ccccc3)C(=O)C2=O)N(CC2CCCCC2)C1=O`, the Potency was “inactive”. `Cc1ccc2c(NC(=O)C3CC3)cccc2n1` was tested, and the Potency was “inactive”. For `O=c1/c(=C/c2ccc(CNS(=O)(=O)c3ccccc3)o2)sc2n1CCN=2`, the Potency was “inactive”. In the case of `COC(=O)/C=C\C(=O)Nc1cccc([N+](=O)[O-])c1`, the Potency is reported as 28.2 µM (active). In the case of `Cc1nc2ccc(S(=O)(=O)NCC(=O)O)cc2s1`, the Potency is reported as “inactive”. In the case of `O=C(Nc1ccccc1)c1nnsc1S(=O)(=O)c1ccc(Cl)cc1`, the Potency is reported as 44.7 µM (active). `CCCCN(CC)CCNC(=O)c1[nH]c(C)c(C(C)=O)c1C` was tested, and the Potency was “inactive”. For `CC1CN(C(=O)c2ccccc2NS(=O)(=O)c2cccc([N+](=O)[O-])c2)CC(C)O1` (stereo not given), the Potency was “inactive”. `O=C(O)C1C2C=CC(C2)C1C(=O)N1CCN(CCO)CC1` (stereo not given) was tested, and the Potency was “inactive”. For `O=C(NCCc1ccco1)c1nn(Cc2ccccc2)c(=O)c2ccccc12`, the Potency was “inactive”. For `C=CCN1CCN(c2ccncc2S(=O)(=O)N2CCN(C)CC2)CC1`, the Potency was “inactive”. For `COc1cccc2c1C(=O)c1c(O)c3c(c(O)c1C2=O)CC(O)(C(C)=NNC(=O)c1ccc(Cl)c(Cl)c1)CC3OC1CC(N)C(O)C(C)O1` (stereo not given), the Potency was 31.6 µM (active). With `Clc1ccccc1CSc1nnc(-c2ccco2)c(-c2ccco2)n1` the Potency was 50.1 µM (active). In the case of `CC1(c2cccc(N)c2)OCCO1`, the Potency is reported as “inactive”. In the case of `COc1ccc(N(CC(=O)NCCSCc2cccc(Cl)c2)S(C)(=O)=O)cc1`, the Potency is reported as “inactive”. In the case of `Cc1nnc(-c2ccc(Oc3ccc(C)c(C)c3)c([N+](=O)[O-])c2)o1`, the Potency is reported as “inactive”. For `CCC(C)CN1C(=O)CSCC1(C)C(=O)NCc1ccccc1` (stereo not given), the Potency was “inactive”. With `CSc1nnc(C2CCCN(CC(=O)Nc3ccccc3N3CCOCC3)C2)n1C(C)C` (stereo not given) the Potency was “inactive”. `COc1ccc(CNC(=O)/C(C#N)=C/c2cccc(OC)c2OC)cc1` was tested, and the Potency was “inactive”. In the case of `Cc1cc2nc3n(c2cc1C)CC1CC(C(=O)NCCC(C)C)N(C)C31` (stereo not given), the Potency is reported as “inactive”. In the case of `NCCN1CCN2C(=O)CN(C(=O)c3ccccc3)CC12` (stereo not given), the Potency is reported as “inactive”. `COC(=O)[C@@]1(Cc2ccc(F)cc2)[C@H]2c3cc(C(=O)N4CCCC4)n(C[C@H](O)CO)c3C[C@H]2CN1C(=O)c1ccccc1` was tested, and the Potency was “inactive”. In the case of `O=C(CCCCCn1c(=S)[nH]c2ccsc2c1=O)NC1CCCCC1`, the Potency is reported as “inactive”. For `Cc1ccccc1N/C(SCc1ccc(Cl)cc1)=C(/C#N)C(N)=O`, the Potency was “inactive”. In the case of `CC(=O)Nc1ccc(S(=O)(=O)NCC(=O)OCc2cc(=O)oc3ccc4ccccc4c23)cc1`, the Potency is reported as “inactive”. In the case of `COCCNC(=O)Nc1ccc2nc(-c3ccco3)c(-c3ccco3)nc2c1`, the Potency is reported as 14.1 µM (active). For `O=S(=O)(NC1CC1)c1ccc(F)c(F)c1`, the Potency was “inactive”. For `Cn1sc(=O)c2cc(S(=O)(=O)NC3CC3)ccc21`, the Potency was 44.7 µM (active).
